Holding throughout (settings): 25 µM; exposure: 24-48 hpf
Test [1] has as its system Danio rerio Tg(wt1b:EGFP) embryo, pronephros. In words: glomerular separation, fold change vs DMSO control; higher = glomeruli further apart (abnormal). The method in brief: (§1)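 Features are reported as fold changes against the mean of same-day DMSO-treated embryos. Before that, values more than 2 SD away from the feature mean were excluded. The embryos, dechorionated Tg(wt1b:EGFP) zebrafish, had been exposed from 24 to 48 hpf at 28.5°C to 25 μM compound in 0.5% DMSO in HEPES-buffered E3 with 0.003% PTU, and distances and angles came from 16 manually set points on maximum projections of dorsal pronephros images in Fiji.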

For test [2] the test system is unchanged. In words: glomerular width (mean of left and right), fold change vs DMSO control; higher = wider glomerulus. An outline of the steps: as §1
The test system is the same in test [3]. Briefly: fraction of imaged embryos annotated as normal kidney; higher = less nephrotoxic; extreme values may be limits of the assay. The method in brief:
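Dechorionated Tg(wt1b:EGFP) zebrafish embryos were incubated with 25 μM compound in 0.5% DMSO, 5 mM HEPES-buffered E3 and 0.003% PTU from 24 to 48 hpf at 28.5°C. Pronephroi were then imaged by widefield fluorescence, and the fraction of embryos per treatment assigned by hand to the normal-kidney category is given.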

For test [4] the test system is unchanged. Briefly: pronephric angle neck segment to proximal convoluted tubule (mean of left and right), fold change vs DMSO control; higher = larger pronephric angle. An outline of the steps:
as §1

Where a name gives a salt, the structure may show the parent alone. ± gives the standard deviation or the standard deviation of the averaged measurements.

`C[N+](C)(C)CCOC(N)=O` [Carbachol] had a glomerular separation in test [1] of 0.868 ± 0.25. Besides, the glomerular width in test [2] worked out at 1 ± 0.013. Besides, in test [3], the “fraction of imaged embryos annotated as normal kidney” value (from here on “fraction of imaged embryos annotated”) was found to be 0.667. Moreover, the “pronephric angle neck segment” value in test [4] was determined as 1.01 ± 0.047.
The corresponding values for `CN(C)CCCN1c2ccccc2CCc2ccccc21` [Imipramine hydrochloride] are 0.946 ± 0.39, 1.02 ± 0.14, 0.75 and 0.996 ± 0.041.
Taken in the same sequence, the figures for `Nc1nc(O)c2ncn(CCC(CO)CO)c2n1` [Penciclovir] were 0.817 ± 0.31, 1.01 ± 0.019, 0.917 and 0.964 ± 0.05.
Taken in the same sequence, the figures for `CC(=O)[C@H]1CC[C@H]2[C@@H]3CC=C4C[C@@H](O)CC[C@]4(C)[C@H]3CC[C@]12C` [Pregnenolone] were 1.31 ± 0.74, 1.14 ± 0.018, 0.583 and 0.999 ± 0.16.
`O=C(O)CCCC[C@@H]1SC[C@@H]2NC(=O)N[C@@H]21` [Biotin]: the glomerular separation in test [1] stood at 0.993 ± 0.31. The compound also gave a glomerular width in test [2] of 0.993 ± 0.043. For the same compound, the “fraction of imaged embryos annotated” value in test [3] is 0.917. Further, the “pronephric angle neck segment” value in test [4] is 1.02 ± 0.066.
Taken in the same sequence, the figures for `Cc1cc(C)nc(NS(=O)(=O)c2ccc(N)cc2)n1` [Sulfamethazine sodium salt] were 1.11 ± 0.43, 1.08 ± 0.048, 0.917 and 1.01 ± 0.031.
As to `C=CC1=C(C(=O)O)N2C(=O)[C@@H](NC(=O)/C(=N\OCC(=O)O)c3csc(N)n3)[C@H]2SC1` [Cefixime], in test [1], the glomerular separation is 1.32 ± 0.59. In test [2], the glomerular width came to 1 ± 0.014. Besides, the “fraction of imaged embryos annotated” value in test [3] amounted to 0.75. In test [4], the “pronephric angle neck segment” value was found to be 1.07 ± 0.1.
`CC(C)(O)c1ccccc1CC[C@@H](SCC1(CC(=O)O)CC1)c1cccc(/C=C/c2ccc3ccc(Cl)cc3n2)c1` [Montelukast] showed a glomerular separation in test [1] of 0.861 ± 0.26. Further, in test [2], the glomerular width was 0.925 ± 0.047. Further, the “fraction of imaged embryos annotated” value in test [3] is 0.833. For the same compound, in test [4], the “pronephric angle neck segment” value was 1.04 ± 0.026.
Taken in the same sequence, the figures for `CC(C(=O)O)c1cccc(Oc2ccccc2)c1` (centres undefined) [Fenoprofen calcium salt dihydrate] were 3.89 ± 1.7, 0.88 ± 0.059, 0 and 1.55 ± 0.027.
Taken in the same sequence, the figures for `COC(=O)C1=C(C)NC(C)=C(C(=O)OC2CCCN(Cc3ccccc3)C2)C1c1cccc([N+](=O)[O-])c1` (centres undefined) [Benidipine hydrochloride] were 4.55 ± 0.53, 0.7 ± 0.061, 0 and 0.99 ± 0.056.
The corresponding values for `CCCN(CCC)S(=O)(=O)c1ccc(C(=O)O)cc1` [Probenecid] are 1.41 ± 0.61, 0.907 ± 0.091, 0.833 and 0.915 ± 0.028.
In turn, `CC(C)(C#N)c1cc(Cn2cncn2)cc(C(C)(C)C#N)c1` [Anastrozole] showed a glomerular separation in test [1] of 1.2 ± 0.37. In addition, in test [2], the glomerular width turned out to be 1.059 ± 0.0058. The “fraction of imaged embryos annotated” value in test [3] came out at 0.75. Besides, the “pronephric angle neck segment” value in test [4] came to 1.04 ± 0.062.
The corresponding values for `CC[C@H]1OC(=O)[C@H](C)[C@@H](O[C@H]2C[C@@](C)(OC)[C@@H](O)[C@H](C)O2)[C@H](C)[C@@H](O[C@@H]2O[C@H](C)C[C@H](N(C)C)[C@H]2O)[C@](C)(O)C[C@@H](C)[C@@H]2N[C@@H](COCCOC)O[C@H]([C@H]2C)[C@]1(C)O` [Dirithromycin] are 1 ± 0.51, 0.964 ± 0.041, 1 and 0.981 ± 0.065.
Taken in the same sequence, the figures for `c1ccc(CN(CC2=NCCN2)c2ccccc2)cc1` [Antazoline hydrochloride] were 1.08 ± 0.41, 1.04 ± 0.016, 0.833 and 0.9446 ± 0.00065.
Consider `COC(c1ccccc1)(c1ccccc1)[C@H](Oc1nc(C)cc(C)n1)C(=O)O` [Ambrisentan], for which the glomerular separation in test [1] was 0.883 ± 0.35. This compound also displayed a glomerular width in test [2] of 0.873 ± 0.017. In test [3], the “fraction of imaged embryos annotated” value is 0.833. The “pronephric angle neck segment” value in test [4] was 1.09 ± 0.018.
The corresponding values for `Cc1cc(NS(=O)(=O)c2ccc(N)cc2)no1` [Sulfamethoxazole] are 0.872 ± 0.23, 1.05 ± 0.026, 0.833 and 0.9977 ± 0.0021.
The compound `CCN(CC)C(=O)C1(c2ccccc2)CC1CN` (centres undefined) [Milnacipran hydrochloride] registered a glomerular separation in test [1] of 0.724 ± 0.23. Also, the glomerular width in test [2] stood at 1.19 ± 0.037. The “fraction of imaged embryos annotated” value in test [3] was determined as 1. Moreover, the “pronephric angle neck segment” value in test [4] was found to be 0.9653 ± 0.008.
The corresponding values for `CN1CCN(C2=Nc3cc(Cl)ccc3Nc3ccccc32)CC1` [Clozapine] are 0.792 ± 0.2, 1.05 ± 0.011, 1 and 0.975 ± 0.058.
The corresponding values for `CC1CCc2cc(F)cc3c(=O)c(C(=O)O)cn1c23` (centres undefined) [Flumequine] are 2.57 ± 1.2, 1.05 ± 0.023, 0.583 and 1.15 ± 0.046.
Consider `CN(C)CCc1c[nH]c2ccc(C[C@H]3COC(=O)N3)cc12` [Zolmitriptan], for which the glomerular separation in test [1] worked out at 0.75 ± 0.13. In addition, in test [2], the glomerular width was found to be 0.941 ± 0.034. Besides, in test [3], the “fraction of imaged embryos annotated” value amounted to 0.833. Further, the “pronephric angle neck segment” value in test [4] stood at 1.03 ± 0.019.
The corresponding values for `C#C[C@]1(O)CC[C@H]2[C@@H]3CCC4=CCCC[C@@H]4[C@H]3CC[C@@]21C` [Lynestrenol] are 0.801 ± 0.38, 0.994 ± 0.054, 0.917 and 1.02 ± 0.051.
Taken in the same sequence, the figures for `CCOc1ccc(NC(C)=O)cc1` [Phenacetin] were 1.14 ± 0.31, 1.0834 ± 0.00038, 0.667 and 0.946 ± 0.022.
The corresponding values for `CN(CCCCCCCCCCN(C)C(=O)Oc1cccc([N+](C)(C)C)c1)C(=O)Oc1cccc([N+](C)(C)C)c1` [Demecarium bromide] are 1.54 ± 0.77, 0.923 ± 0.032, 1 and 1.078 ± 0.0073.
Turning to `Clc1ccc2c(c1)CCc1cccnc1C2=C1CCNCC1` [Desloratadine], the glomerular separation in test [1] amounted to 0.811 ± 0.28. The glomerular width in test [2] is 0.94 ± 0.011. The “fraction of imaged embryos annotated” value in test [3] was determined as 0.917. Moreover, the “pronephric angle neck segment” value in test [4] stood at 1.06 ± 0.044.
The corresponding values for `CCCCC[C@H](O)/C=C/[C@@H]1[C@@H](C/C=C\CCCC(=O)O)[C@@H](O)C[C@H]1O` [Dinoprost trometamol] are 0.881 ± 0.18, 1.01 ± 0.064, 0.833 and 0.975 ± 0.043.
The corresponding values for `CC(=O)Nc1c(I)c(C(=O)N[C@H]2C(O)O[C@H](CO)[C@@H](O)[C@@H]2O)c(I)c(N(C)C(C)=O)c1I` (some centres undefined) [Metrizamide] are 0.874 ± 0.3, 1.11 ± 0.1, 0.833 and 0.988 ± 0.025.

(Values after the supplement of paper PMC7366291.)
